This is a sample that favours compounds with a hit; in the whole collection about 27% have one here.
CYP2C9 inhib: blocks human cytochrome P450 2C9; P11712; CYP2C9 Supersomes, luciferin-H conversion, luminescence; inhibition, % at 5 µM; hit rate 20% among 96,000;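 active = blocking of liver enzyme CYP2C9 beyond about 50% at 5 µM, limit read from the data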
Target sequence (P11712 whole entry, looked up): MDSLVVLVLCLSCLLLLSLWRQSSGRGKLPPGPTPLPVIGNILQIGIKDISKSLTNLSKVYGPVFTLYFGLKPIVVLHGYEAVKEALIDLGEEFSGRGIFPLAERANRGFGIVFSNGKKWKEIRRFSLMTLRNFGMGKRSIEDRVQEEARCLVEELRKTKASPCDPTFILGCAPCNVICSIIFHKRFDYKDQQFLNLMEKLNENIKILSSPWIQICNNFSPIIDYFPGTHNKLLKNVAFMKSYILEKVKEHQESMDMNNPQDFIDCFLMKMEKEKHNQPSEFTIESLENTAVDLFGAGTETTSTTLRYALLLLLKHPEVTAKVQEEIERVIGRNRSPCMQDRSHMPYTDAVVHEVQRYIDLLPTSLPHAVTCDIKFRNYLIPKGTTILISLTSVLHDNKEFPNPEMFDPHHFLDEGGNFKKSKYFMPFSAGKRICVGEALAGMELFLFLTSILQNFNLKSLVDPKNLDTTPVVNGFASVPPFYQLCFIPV
CYP2C19 activ: increases human CYP2C19 enzyme activity; 96,000 tested, under 10 active; recombinant CYP2C19, luciferin-H EGE luminescence; active compounds read high; 0 = fully inhibited enzyme, 1 = untreated enzyme; activation factor at 5 µM; AID 1025;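 active = activation factor of at least 2 at 5 µM in the primary screen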;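 also: 0 = wells with 2.5 mM tranylcypromine and 1 = vehicle-only wells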
PTK2B oligo ant: blocks oligomerization of human Pyk2 in cells | Q14289 | Q293 cells, Pyk2 FERM NanoBiT luminescence; active compounds read low | z-score (the deposit names both 25 µM and 10 µM) | hit rate 0.83% among 99,000;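 active = Z-score of -3 or lower, scaled per plate to the spread of control and sample wells; inactive = z-score above -3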;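 also: negative z-score means lost luminescence so less FERM oligomerization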
Cav3 T inh: inhibitors of human Cav3.2 T-type calcium channel; B-score at 10 µM; hit rate 4% among 100,000; Cav3.2-expressing cells, Fluo-4 calcium fluorescence FDSS; active compounds read low;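 active = single-dose well whose peak fluorescence ratio is a statistical outlier from its plate by either plate-standardised score or position-corrected B-score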
CYP2C19 inhib: human CYP2C19 inhibition. AID 778. inhibition, % at 5 µM. CYP2C19 Supersomes, luciferin-H EGE luminescence, 30 min. hit rate 21% among 96,000;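 active = CYP2C19 inhibition above a set limit at 5 µM in the primary screen, cut at about 50% in these data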;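 also: plate controls were negative control wells for no effect and 2.5 mM tranylcypromine positive control for full effect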
CYP2C9 act: CYP2C9 (human) activation. activation factor at 5 µM. recombinant CYP2C9, luciferin-H conversion, luminescence; active compounds read high; factor 1 = untreated enzyme, 0 = blocked. hit rate 1.4% among 96,000;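 active = activation factor of 2 or more for CYP2C9 at a 5 µM dose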;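 also: 0 = sulfaphenazole-blocked wells and 1 = vehicle-only wells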
The depositor's hits bear a star; . = not tested or not shown.

SMILES | CYP2C9 inhib | CYP2C19 activ | PTK2B oligo ant | Cav3 T inh | CYP2C19 inhib | CYP2C9 act
CCOc1cc(C2/C(=C(/O)c3ccc(OC(C)C)cc3)C(=O)C(=O)N2CCCOC)ccc1O (centres undefined) | 6 | 0.7 | 0.65 | -0.18 | 30 | 0.9
CCN=C(NCC)SC1CC(=O)N(c2ccc(OC)cc2)C1=O (centres undefined) | -2 | 0.3 | 0.11 | 0.72 | 70* | 1
O=C(CCC1CCCC1)c1c(O)c2ccccc2oc1=O | 26 | 1 | . | -8* | 0 | 0.7
O=C(NCc1ccco1)c1cc2n(n1)C(C(F)(F)F)CC(c1ccc(F)cc1)N2 (centres undefined) | 34 | 1.1 | -0.18 | -0.021 | -12 | 0.7
O=C(c1cccnc1)N1C2C=CC(C2)C1(C(F)(F)F)C(F)(F)F (centres undefined) | -34 | 1.2 | -0.5 | . | -21 | 1.3
O=C(c1cccs1)N(Cc1nc2sc3c(c2c(=O)[nH]1)CCCC3)C1CCCC1 | 70* | 0.6 | -1.1 | -1.9 | 37 | 0.3
Cc1cc(C)c2c(N)c(C(=O)NCc3ccco3)sc2n1 | . | . | 0.19 | -0.0095 | . | .
Clc1ccc(CON/C=N/c2ncnc3sccc23)c(Cl)c1 | 22 | 0.8 | 2 | -0.82 | 15 | 0.8
O=C(O)c1cccc(-n2cnnn2)c1 | -4 | 1 | -0.23 | 0.064 | -3 | 1
Cc1cc(SCC(=O)c2ccccc2)nc(C)n1 | 22 | 0.3 | 0.29 | . | 67* | 0.8
CSc1nc2ccc(S(=O)(=O)NC3CCCCC3)cc2s1 | 31 | 0.3 | -1.6 | . | 74* | 0.7
COc1ccc(/C=N/NC(=O)c2ccoc2C)cc1COc1ccc(Cl)cc1 | 37 | 0.9 | -0.37 | -6.5* | 14 | 0.6
COc1ccc(N2CCN(S(=O)(=O)c3cccs3)CC2)cc1 | 36 | 0.2 | -1.1 | -1.2 | 77* | 0.6
CCOc1ccc(C2Oc3nc(SC)nnc3-c3ccccc3N2C(C)=O)cc1OC (centres undefined) | 15 | 1 | . | 0.76 | 2 | 0.8
COC(=O)c1cccc(NC(=O)CN2CCN(c3ccc(OC)cc3)CC2)c1 | 86* | 0.4 | 1 | 0.63 | 65* | 0.1
C=C(CC)C(=O)c1ccc(OCC(=O)O)c(Cl)c1Cl | . | . | . | 1.7 | . | .
O=C(Nc1ccsc1C(=O)NC1CCCCC1)c1ccccc1 | 10 | 1.1 | -0.24 | -0.074 | -6 | 0.9
O=C(CSc1ncnc2c1oc1ccccc12)Nc1ccc2c(c1)OCCO2 | . | . | -2.1 | -1.3 | . | .
O=C1CC(c2ccccc2)CC(O)=C1C=NC1CCCCC1 (centres undefined) | -7 | 1 | -0.66 | . | -2 | 1.1
COc1cccc(Cn2c(-c3cccs3)noc2=O)c1 | 30 | 0.2 | 1.8 | 0.075 | 82* | 0.7
CCOC(=O)c1nn(-c2sc(C(=O)OC)c(C)c2C(=O)OC)cc1O | 61* | 0 | 0.56 | -0.002 | 100* | 0.4
CCOP(=O)(OCC)c1nc(/C=C/c2ccccc2)oc1NCc1ccc(OC)cc1 | 78* | 0 | -0.66 | -5.6* | 98* | 0.2
CCS(=O)(=O)c1ccc(O)c(NC(=O)COc2ccccc2)c1 | 16 | 0.9 | 1.2 | . | 11 | 0.8
C[C@@H]1CCC[C@]2(O[C@H](CCO)C[C@@H](O)[C@@H]2O)O1 | . | . | . | -0.088 | . | .
Cc1ccc2c(c1)c(C)c(C)n2CC(O)CN1CCOCC1 (centres undefined) | . | . | 0.5 | 0.85 | . | .
SMILES | CYP2C9 inhib | CYP2C19 activ | PTK2B oligo ant | Cav3 T inh | CYP2C19 inhib | CYP2C9 act
CCOC(=O)N1CCN(C(=S)Nc2cc(OC)c(OC)cc2C(=O)OC)CC1 | 2 | 0 | -0.5 | 1.1 | 98* | 1
CSc1cc(-c2ccccc2)n(Cc2c(Cl)cccc2Cl)c(=O)c1C#N | 75* | 0.8 | -1.2 | -1.4 | 23 | 0.2
COc1cc(C2C(C#N)=C(N)Oc3cc(N(C)C)ccc32)cc2c1OCO2 (centres undefined) | 55* | 0.5 | -2.1 | -2.4 | 51* | 0.5
COc1ccc(NC(=O)C(c2ccccc2)N(C)C(=O)c2cnccn2)cc1 (centres undefined) | 24 | 0.7 | -0.66 | -4.2* | 29 | 0.8
O=C(COC(=O)C1c2ccccc2Oc2ccccc21)Nc1ccc2c(c1)OCO2 | 58* | 0.8 | -0.77 | -4.3* | 19 | 0.4
Cc1occc1C(=O)NNC(=O)NC12CC3CC(CC(C3)C1)C2 | -4 | 0.8 | 3.3 | . | 15 | 1
COc1ccc(S(=O)(=O)N(C)c2c(C)n(C)n(-c3ccccc3)c2=O)cc1OC | 0 | 0.3 | 0.58 | -0.42 | 71* | 1
CCOC(=O)N1CCN(C(=O)c2ccc(CN(c3ccccc3)S(C)(=O)=O)cc2)CC1 | 54* | 0.8 | -0.44 | 1.1 | 24 | 0.5
COC(=O)c1ccccc1NC(=O)c1ccc(COc2ccccc2)o1 | -18 | 0.8 | -1.2 | -0.62 | 21 | 1.2
O=C(NCc1cccnc1)c1ccc(CS(=O)(=O)Cc2ccc(Cl)cc2)o1 | 65* | 0 | 1.6 | 0.21 | 100* | 0.3
CC(Oc1ccc(Cl)cc1Cl)C(=O)NCCCN(C)C (centres undefined) | -4 | 0.9 | 0.61 | 1.3 | 8 | 1
O=C(NCc1cccnc1)c1ccc(COc2ccc3c(c2)CCC3)o1 | 67* | 0 | -1 | -2.7 | 99* | 0.3
COc1ccc(C(=O)CSc2nnc(COc3ccc(C#N)cc3)n2-c2ccccc2)cc1 | -11 | 1.1 | 1 | -0.0068 | -14 | 1.1
CC1CC(C)(C)N(C(=O)CSc2ccc(-c3ccc(F)cc3)nn2)c2ccccc21 (centres undefined) | 58* | 0.5 | -0.28 | -2.3 | 49 | 0.4
Cc1ccc(C(c2nnnn2C(C)(C)C)N(Cc2ccco2)Cc2cccs2)cc1 (centres undefined) | 76* | 0.8 | -0.88 | -5.1* | 24 | 0.2
CCOc1ccc(C2c3c(oc4ccccc4c3=O)C(=O)N2c2ccc(C)cn2)cc1OC (centres undefined) | 82* | 0.9 | . | -0.22 | 12 | 0.2
Cc1cc(C)nc(NC(=O)CN2C(=O)c3ccccc3C2=O)n1 | -23 | 1.1 | 1.6 | 0.0026 | -6 | 1.2
COc1ccc(NC(=O)CN2C(=O)CC(C)(C)S(=O)(=O)c3ccccc32)cc1 | 25 | 0.7 | . | 0.16 | 26 | 0.7
COc1ccc(C(=O)Nn2c(SCC(=O)NC3CCCCC3)nc3ccccc3c2=O)cc1 | 31 | 0.9 | -1.9 | -1.5 | 14 | 0.7
O=C(COC(=O)/C=C/c1ccc(Cl)cc1)Nc1ccc2c(c1)OCCO2 | . | . | 0.82 | . | . | .
Cc1n[nH]c(C)c1S(=O)(=O)Nc1ccc2c(c1)OCCO2 | . | . | -0.38 | . | . | .
O=C(O)Cn1cc(F)c(=O)[nH]c1=O | . | . | . | -2.1 | . | .
CC(CN1CCOCC1)OC(=O)c1cccc(Br)c1 (centres undefined) | -1 | 0.4 | 0.27 | 0.09 | 60* | 1
Fc1cccc(Nc2cc(-n3cccn3)ncn2)c1 | . | . | -0.15 | -0.35 | . | .
O=C(CCCn1c(=S)[nH]c2cc3c(cc2c1=O)OCO3)N1CCc2ccccc2C1 | 57* | 0.6 | -0.85 | -2.1 | 38 | 0.4
C=C(CO)C1Cc2cc(C(C)=O)ccc2O1 (centres undefined) | . | . | . | 0.47 | . | .

Bioassay records as filed in PubChem BioAssay.
